According to PubChem BioAssay (NCI):
This is part of a sample that, as a whole, favours compounds with a hit. Of some 79,000 tested, about 15% had one in any assay. The source made the active and inactive calls. No stated cut-off is given here; in the data, active means growth inhibition above about 70%; inactive means the rest.

Key:
[1] = NCI Yeast Anticancer Drug Screen. Data for the rad52 strain (AID 147);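 further: 0% = growth of vehicle-treated control cultures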; conditions: S. cerevisiae rad52 mutant growth inhibition, stronger effect = higher value
Summary of the method: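 Measured: yeast growth inhibition. System: strain with a defined DNA damage repair alteration. Reference: vehicle-treated control cultures.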

[2] = NCI Yeast Anticancer Drug Screen. Data for the wt1 strain (AID 149);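 further: 0% = growth of vehicle-treated wt1 cultures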; conditions: S. cerevisiae wt1 strain (SPY 50644) growth inhibition, stronger effect = higher value
Summary of the method: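 Each compound is tested on wt1 yeast and the loss of growth versus vehicle gives the inhibition value.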

[3] = NCI Yeast Anticancer Drug Screen. Data for the rad50EPP+ strain (AID 151);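 further: 0% = growth of vehicle-treated control cultures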; conditions: S. cerevisiae rad50 mutant strain, stronger effect = higher value
Summary of the method: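 One strain with a rad50 alteration (rad50EPP+) was compound-treated, its growth then compared to that of vehicle controls.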

[4] = NCI Yeast Anticancer Drug Screen. Data for the mgt1 strain (AID 153); conditions: S. cerevisiae mgt1 mutant growth inhibition, stronger effect = higher value
Summary of the method: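 After exposure of the mgt1 yeast mutant to compound, growth was measured and reported as inhibition compared with vehicle controls.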

[5] = NCI Yeast Anticancer Drug Screen. Data for the rad50 strain (AID 155);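 further: 0% = growth of vehicle-only cultures of the same strain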; conditions: S. cerevisiae rad50 strain growth inhibition, stronger effect = higher value
Summary of the method: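 Vehicle-treated cultures provide the reference for the growth inhibition reported for compound-exposed, repair-deficient yeast.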

[6] = NCI Yeast Anticancer Drug Screen. Data for the mec2-1 strain (AID 157); conditions: S. cerevisiae mec2-1 strain, stronger effect = higher value
Summary of the method: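 Test agents were screened against the mec2-1 yeast strain, with defined DNA repair or cell cycle alteration. Growth was scored as inhibition against vehicle-only controls.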

[7] = NCI Yeast Anticancer Drug Screen. Data for the rad14 strain (AID 159);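 further: 0% = growth of vehicle-treated control cultures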; conditions: S. cerevisiae rad14 strain growth inhibition, stronger effect = higher value
Summary of the method: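 Inhibition of growth is reported for a repair-deficient yeast mutant following compound treatment, calculated relative to cultures that received vehicle.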

[8] = NCI Yeast Anticancer Drug Screen. Data for the sgs1 mgt1 strain (AID 161);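 further: 0% = growth of cultures given vehicle only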; conditions: S. cerevisiae sgs1 mgt1 strain, stronger effect = higher value
Summary of the method: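 Mutant yeast exposed to compound; growth scored against vehicle-only wells.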

[9] = NCI Yeast Anticancer Drug Screen. Data for the CLN2oe strain (AID 163);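 further: 0% = growth of vehicle-only control cultures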; conditions: S. cerevisiae CLN2oe strain, stronger effect = higher value
Summary of the method: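 Here, growth inhibition in a cell-cycle-altered yeast strain after compound exposure was quantified against vehicle control growth.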

[10] = NCI Yeast Anticancer Drug Screen. Data for the cln2 rad14 strain (AID 165);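 further: 0% = growth equal to vehicle treated cultures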; conditions: S. cerevisiae cln2 rad14 strain, stronger effect = higher value
Summary of the method: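 Growth of compound-exposed yeast (cln2 rad14 genotype) measured and expressed as inhibition relative to vehicle.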

[11] = NCI Yeast Anticancer Drug Screen. Data for the bub3 strain (AID 167); conditions: S. cerevisiae bub3 mutant strain, stronger effect = higher value
Summary of the method: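 Mutant yeast screening strain plus compound; vehicle-treated cultures serve as the 0% inhibition reference.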

[12] = NCI Yeast Anticancer Drug Screen. Data for the wt2 strain (AID 169); conditions: S. cerevisiae wt2 strain growth inhibition, stronger effect = higher value
Summary of the method: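 Genetically defined yeast strains from a DNA-repair/cell-cycle panel were used. Compound-exposed yeast growth was measured, and the inhibition was calculated relative to vehicle treatment.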

[13] = NCI Yeast Anticancer Drug Screen. Data for the mlh1 strain (AID 171);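 further: 0% = growth of vehicle-treated control cultures of the same strain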; conditions: S. cerevisiae mlh1 strain growth inhibition, stronger effect = higher value
Summary of the method: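 Here the genetically defined yeast mutant is grown with each compound, and the extent to which its growth falls below that of vehicle-exposed cells is reported.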

[14] = NCI Yeast Anticancer Drug Screen. Data for the sgs1 strain (AID 173);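 further: 0% = growth of vehicle-only control cultures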; conditions: S. cerevisiae sgs1 mutant, stronger effect = higher value
Summary of the method: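 Relative growth inhibition, referenced to vehicle, was determined in a yeast strain with a defined alteration affecting DNA damage repair or cell cycle control after compound exposure.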

[15] = NCI Yeast Anticancer Drug Screen. Data for the mlh1 rad18 strain (AID 175); conditions: S. cerevisiae mlh1 rad18 strain growth inhibition, stronger effect = higher value
Summary of the method: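 In this whole-cell yeast screen, a strain with altered DNA damage repair is challenged with compound, and its growth is measured against matched vehicle-treated controls.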

[16] = NCI Yeast Anticancer Drug Screen. Data for the rad18 strain (AID 177); conditions: S. cerevisiae rad18 mutant growth inhibition, stronger effect = higher value
Summary of the method: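 Screen uses a yeast strain with a defined lesion in DNA damage repair; compound effect is read as loss of growth compared to untreated vehicle cultures.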

[17] = at 5.0 µM (retest, dose inferred, filed as 0.5)
[18] = at 50.0 µM (retest, dose inferred, filed as 5.0)

Measured: growth inhibition

O=S(=O)(NC1CCCC(c2ccccc2)C1)c1ccccc1 (stereo not drawn)
active: [1]; at 100.0 µM 90% | [4]; at 100.0 µM 95% | [5]; [18] 71% | [5]; at 100.0 µM 93% | [6]; at 100.0 µM 82% | [7]; at 100.0 µM 96% | [9]; at 100.0 µM 95% | [11]; [18] 76% | [11]; at 100.0 µM 87% | [12]; at 100.0 µM 90% | [13]; at 100.0 µM 82% | [14]; at 100.0 µM 97% | [15]; [18] 76% | [16]; at 100.0 µM 93%
inactive: [1]; at 1.2 µM 1% | [1]; at 3.7 µM 3% | [1]; at 11.0 µM 3% | [1]; at 33.0 µM 10% | [2]; at 1.2 µM -1% | [2]; at 3.7 µM -4% | [2]; at 11.0 µM 2% | [2]; at 33.0 µM -3% | [2]; at 100.0 µM 50% | [3]; at 1.2 µM -1% | [3]; at 3.7 µM 1% | [3]; at 11.0 µM -1% | [3]; at 33.0 µM 3% | [3]; at 100.0 µM 20% | [4]; at 1.2 µM -3% | [4]; at 3.7 µM -2% | [4]; at 11.0 µM -1% | [4]; at 33.0 µM -2% | [5]; at 1.2 µM 3% | [5]; at 3.7 µM 3% | [5]; [17] -9% | [5]; at 11.0 µM 2% | [5]; at 33.0 µM 11% | [5]; at 50.0 µM 18.2% | [6]; at 1.2 µM -8% | [6]; at 3.7 µM -2% | [6]; [17] -12% | [6]; at 11.0 µM -3% | [6]; at 33.0 µM 0% | [6]; [18] -7% | [6]; at 50.0 µM 24.6% | [7]; at 1.2 µM 1% | [7]; at 3.7 µM 2% | [7]; at 11.0 µM 2% | [7]; at 33.0 µM 4% | [8]; [17] -24% | [8]; [18] 23% | [8]; at 50.0 µM 19.4% | [9]; at 1.2 µM -4% | [9]; at 3.7 µM -4% | [9]; at 11.0 µM 2% | [9]; at 33.0 µM 9% | [10]; [17] -13% | [10]; [18] 16% | [10]; at 50.0 µM 50.8% | [11]; at 1.2 µM 1% | [11]; at 3.7 µM -1% | [11]; [17] -8% | [11]; at 11.0 µM 0% | [11]; at 33.0 µM 15% | [11]; at 50.0 µM 60.8% | [12]; at 1.2 µM -4% | [12]; at 3.7 µM -7% | [12]; at 11.0 µM -3% | [12]; at 33.0 µM -6% | [13]; at 1.2 µM -2% | [13]; at 3.7 µM 0% | [13]; at 11.0 µM -1% | [13]; at 33.0 µM 3% | [14]; at 1.2 µM -4% | [14]; at 3.7 µM 4% | [14]; at 11.0 µM -2% | [14]; at 33.0 µM 1% | [15]; [17] -26% | [15]; at 50.0 µM 57.8% | [16]; at 1.2 µM 0% | [16]; at 3.7 µM -2% | [16]; at 11.0 µM 1% | [16]; at 33.0 µM 3%
